# Experimental data published in the supplement of paper PMC8728848.
# The sample as a whole holds a higher share of the strongest signals than the screen did.
# Legend:
# Test in all cases: glycan array binding signal (z-score within array); higher = stronger binding
# Details in all cases: glycan notation: IUPAC condensed, linker removed
# Fuc(a1-2)Gal(b1-3)GalNAc = biological target: Fuc(a1-2)Gal(b1-3)GalNAc
# Summary of the method: (§1)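 The binding signal is a Z-score computed within each array and averaged over linkers. Arrays of the same protein sequence at different concentrations or buffers were also averaged together. Data originate from 3228 arrays in the Consortium for Functional Glycomics database, kept only where the protein sequence was available.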
# [1] = biological target: Fuc(a1-2)Gal(b1-3)GalNAc(b1-3)Gal
# Summary of the method: as §1
# [2] = biological target: Fuc(a1-2)Gal(b1-3)GlcNAc(b1-3)[Neu5Ac(a2-6)Gal(b1-4)GlcNAc(b1-6)]Gal(b1-4)Glc
# Summary of the method: as §1
# [3] = biological target: Fuc(a1-2)Gal(b1-3)[Fuc(a1-4)]GlcNAc(b1-2)Man(a1-3)[Fuc(a1-2)Gal(b1-3)[Fuc(a1-4)]GlcNAc(b1-2)Man(a1-3)]Man(b1-4)GlcNAc(b1-4)GlcNAc
# Summary of the method: as §1
# [4] = biological target: Fuc(a1-2)Gal(b1-4)GlcNAc(b1-2)Man(a1-3)[Fuc(a1-2)Gal(b1-4)GlcNAc(b1-2)Man(a1-6)]Man(b1-4)GlcNAc(b1-4)GlcNAc
# Summary of the method: as §1
# [5] = biological target: Fuc(a1-2)Gal(b1-4)[Fuc(a1-3)]GlcNAc(b1-3)[Neu5Ac(a2-6)Gal(b1-4)GlcNAc(b1-6)]Gal(b1-4)Glc
# Summary of the method: as §1
# [6] = biological target: Fuc(a1-2)[Gal(a1-3)]Gal(b1-3)GlcNAc(b1-6)GalNAc
# Summary of the method: as §1
# [7] = biological target: Fuc(a1-2)[Gal(a1-3)]Gal(b1-4)GlcNAc(b1-2)Man
# Summary of the method: as §1
# [8] = biological target: Fuc(a1-2)[Gal(a1-3)]Gal(b1-4)GlcNAc(b1-6)GalNAc
# Summary of the method: as §1
# [9] = biological target: Fuc(a1-2)[GalNAc(a1-3)]Gal(b1-3)GlcNAc(b1-2)Man(a1-3)[Fuc(a1-2)[GalNAc(a1-3)]Gal(b1-3)GlcNAc(b1-2)Man(a1-6)]Man(b1-4)GlcNAc(b1-4)[Fuc(a1-6)]GlcNAc
# Summary of the method: as §1
# [10] = biological target: Fuc(a1-2)[GalNAc(a1-3)]Gal(b1-4)GlcNAc
# Summary of the method: as §1
# [11] = biological target: Fuc(a1-2)[GalNAc(a1-3)]Gal(b1-4)GlcNAc(b1-2)Man
# Summary of the method: as §1
# [12] = biological target: Fuc(a1-2)[GalNAc(a1-3)]Gal(b1-4)GlcNAc(b1-2)Man(a1-3)[Fuc(a1-2)[GalNAc(a1-3)]Gal(b1-4)GlcNAc(b1-2)Man(a1-6)]Man(b1-4)GlcNAc(b1-4)GlcNAc
# Summary of the method: as §1
# [13] = biological target: Fuc(a1-2)[GalNAc(a1-3)]Gal(b1-4)GlcNAc(b1-3)GalNAc
# Summary of the method: as §1
# [14] = biological target: Fuc(a1-3)[Gal(b1-4)]GlcNAc(b1-2)Man(a1-3)[Fuc(a1-3)[Gal(b1-4)]GlcNAc(b1-2)Man(a1-6)]Man(b1-4)GlcNAc(b1-4)[Fuc(a1-6)]GlcNAc
# Summary of the method: as §1
# [15] = biological target: Fuc(a1-3)[Gal3S(b1-4)]GlcNAc6S
# Summary of the method: as §1
# [16] = biological target: Gal(a1-3)Gal(b1-3)GlcNAc(b1-2)Man(a1-3)[Gal(a1-3)Gal(b1-3)GlcNAc(b1-2)Man(a1-6)]Man(b1-4)GlcNAc(b1-4)GlcNAc
# Summary of the method: as §1
# [17] = biological target: Gal(a1-3)Gal(b1-4)GlcNAc(b1-2)Man(a1-3)[Gal(a1-3)Gal(b1-4)GlcNAc(b1-2)Man(a1-6)]Man(b1-4)GlcNAc(b1-4)GlcNAc
# Summary of the method: as §1
# [18] = biological target: Gal(a1-4)Gal(b1-4)GlcNAc(b1-2)Man(a1-3)[Gal(a1-4)Gal(b1-4)GlcNAc(b1-2)Man(a1-6)]Man(b1-4)GlcNAc(b1-4)GlcNAc
# Summary of the method: as §1
# Gal(b1-2)Gal = biological target: Gal(b1-2)Gal
# Summary of the method: as §1
# [19] = biological target: Gal(b1-3)GlcNAc(b1-2)Man(a1-3)[Gal(b1-3)GlcNAc(b1-2)Man(a1-6)]Man(b1-4)GlcNAc(b1-4)[Fuc(a1-6)]GlcNAc
# Summary of the method: as §1
# [20] = biological target: Gal(b1-3)GlcNAc(b1-3)Gal(b1-4)GlcNAc(b1-3)Gal(b1-4)GlcNAc(b1-2)[Gal(b1-3)GlcNAc(b1-3)Gal(b1-4)GlcNAc(b1-3)Gal(b1-4)GlcNAc(b1-6)]Man(a1-6)[Gal(b1-3)GlcNAc(b1-3)Gal(b1-4)GlcNAc(b1-3)Gal(b1-4)GlcNAc(b1-2)Man(a1-3)]Man(b1-4)GlcNAc(b1-4)[Fuc(a1-6)]GlcNAc
# Summary of the method: as §1
# [21] = biological target: Gal(b1-3)[Fuc(a1-4)]GlcNAc(b1-2)Man
# Summary of the method: as §1
# [22] = biological target: Gal(b1-3)[Neu5Ac(b2-6)]GalNAc
# Summary of the method: as §1
# Gal(b1-4)Gal = biological target: Gal(b1-4)Gal
# Summary of the method: as §1
# [23] = biological target: Gal(b1-4)GlcNAc(b1-2)Man(a1-6)[Man(a1-3)]Man(b1-4)GlcNAc(b1-4)GlcNAc
# Summary of the method: as §1
# [24] = biological target: Gal(b1-4)GlcNAc(b1-2)[Gal(b1-4)GlcNAc(b1-4)]Man(a1-3)[Gal(b1-4)GlcNAc(b1-2)Man(a1-6)]Man(b1-4)GlcNAc(b1-4)GlcNAc
# Summary of the method: as §1
# [25] = biological target: Gal(b1-4)GlcNAc(b1-2)[Gal(b1-4)GlcNAc(b1-4)]Man(a1-3)[Gal(b1-4)GlcNAc(b1-2)[Gal(b1-4)GlcNAc(b1-6)]Man(a1-6)]Man(b1-4)GlcNAc(b1-4)GlcNAc
# Summary of the method: as §1
# [26] = biological target: Gal(b1-4)GlcNAc(b1-2)[Gal(b1-4)GlcNAc(b1-6)]Man(a1-6)[Gal(b1-4)GlcNAc(b1-2)Man(a1-3)]Man(b1-4)GlcNAc(b1-4)[Fuc(a1-6)]GlcNAc
# Summary of the method: as §1
# [27] = biological target: Gal(b1-4)GlcNAc(b1-3)Gal(b1-3)GlcNAc
# Summary of the method: as §1
binder,measurement,setting,value
PX14343H-pdi-506-26-506 (Parabacteroides distasonis) (protein) QPTGTMTTDSKLTSKESALALTNSAYLKNTVFNKMTPGWGCNTILLLEYMTGKATSENSQSNYKDFQDLLVSDRSLYIEDWWQDCYAGIANCNLALQKLGEFENLDASLVNGYMAEVKFMRALYYFYLVRIFGDVPKITTVQSELGELQVSRAPVKEIYDEIIIPDLLEAEQSDLAFSDHTGRVSMGAVKALLADVYLTYAGYPLQGGKSYYAESAKRSLEVIKSNEYTLFTDYESLRLPSQNNKGEFIYQVQFSLNKRHNESVRIFLPSRSGISAYDLEYGSLIPTKEFVESFEKGDKRTEEKQYFFTNYKGHPSKFSPGAAELEFMDLNGYYIYKFFDQVAVDNTAKSDLNWSVYRYTDVLLMYAEAQVNADGTPNQQSIDIVNQIRGRAGLAPFKQTNASAFLEEVWDQRYFDLCYENKMWFDMLRTRKIRDDKSGEYVDFIGYKTNWGKVYTETQLLFPIPLSERQANPNLTQNQGY,glycan array binding signal (z-score),Fuc(a1-2)Gal(b1-3)GalNAc,-0.509
same,glycan array binding signal (z-score),[1],-0.373
same,glycan array binding signal (z-score),[2],-0.402
same,glycan array binding signal (z-score),[3],-0.174
same,glycan array binding signal (z-score),[4],3.11
same,glycan array binding signal (z-score),[5],-0.392
same,glycan array binding signal (z-score),[6],-0.255
same,glycan array binding signal (z-score),[7],-0.394
same,glycan array binding signal (z-score),[8],-0.381
same,glycan array binding signal (z-score),[9],-0.391
same,glycan array binding signal (z-score),[10],-0.526
same,glycan array binding signal (z-score),[11],-0.523
same,glycan array binding signal (z-score),[12],4.7
same,glycan array binding signal (z-score),[13],-0.4
same,glycan array binding signal (z-score),[14],2.77
same,glycan array binding signal (z-score),[15],-0.299
same,glycan array binding signal (z-score),[16],3.96
same,glycan array binding signal (z-score),[17],6.89
same,glycan array binding signal (z-score),[18],0.705
same,glycan array binding signal (z-score),Gal(b1-2)Gal,-0.367
same,glycan array binding signal (z-score),[19],0.737
same,glycan array binding signal (z-score),[20],3.2
same,glycan array binding signal (z-score),[21],-0.12
same,glycan array binding signal (z-score),[22],-0.512
same,glycan array binding signal (z-score),Gal(b1-4)Gal,1.08
same,glycan array binding signal (z-score),[23],5.33
same,glycan array binding signal (z-score),[24],0.486
same,glycan array binding signal (z-score),[25],-0.221
same,glycan array binding signal (z-score),[26],0.886
same,glycan array binding signal (z-score),[27],-0.366
